From PubChem BioAssay (Tox21)
Inconclusive results are not listed. The source made the active and inactive calls. Calls follow the shape of the dose curve; as a rule, active = well fitted activation curve with a large enough effect in the repeat runs; inconclusive = weak or mixed curves; inactive = flat fitted curve, though single readings scatter.

Assay: A CellTox Green Cytotoxicity Assay to monitor cytotoxicity in HepG2 cells - 40 hour (AID 1224879); also: nearly all actives have a fitted effect of over 40% in size
Conditions: CellTox Green fluorescence; series mostly up to 76.8 µM; cytotoxicity increase: at the top concentration
Description: National Center for Advancing Translational Sciences [NCATS]
NIH Chemical Genomics Center [NCGC]
U.S. Environmental Protection Agency [EPA]
National Institutes of Environmental Health Sciences [NIEHS]
National Toxicology Program [NTP]
Cell-based models are critical for drug discovery. Determining the natural cytotoxic effects resulting from test compounds is an essential research activity. A CellTox Green Cytotoxicity Assay to monitor cytotoxicity in real time of continues cell culture during 40 hours of the compound treatment was used to screen Tox21 10K library compounds in HepG2 cells. CellTox Green Cytotoxicity Assay is a nonlytic, homogeneous, biofluorescent method to measure cytotoxicity in cell culture after experimental manipulation. The assay system uses a proprietary asymmetric cyanine dye that is excluded from viable cells but preferentially stains the dead cell's DNA. […] Viable cells produce no appreciable increases in fluorescence. Therefore, the fluorescence signal produced by the binding interaction with dead cell DNA is proportional to cytotoxicity.
The mixture of HepG2 cell suspension and reagents were dispensed at 600cells/6 ul/well in 1536-well tissue culture treated black solid bottom plates using a Multidrop dispenser. After the assay plates were incubated at a 37 C/5% CO2 incubator for 5 hours, 23 nL of compounds dissolved in DMSO, positive and negative controls was transferred to the assay plate by a pintool work station. The plates were incubated at 37 C for 40 hours. The fluorescence intensity were measured at 0h, 8h, 16h, 24h, 32h and 40h time points using ViewLux plate reader during compound treatment.
% is scaled to controls: 0 for no effect and ±100 for the full control effect; potency is read from the fitted curve at half-maximal effect.

Row | Compound | cytotoxicity increase | Potency
1 | CCCC(C)CCC(C)=O (stereo not given) | 4.72% (inactive) | 
2 | CCCCCCCCC(C)=O | -12% (inactive) | 
3 | N[C@@H](CSSC[C@H](N)C(=O)O)C(=O)O | 5.29% [at 0.29 µM] (inactive) | 
4 | Clc1nc2ccccc2s1 | -5.69% (inactive) | 
5 | OCCCS | 11.2% (inactive) | 
6 | COC(=O)NCCC[Si](OC)(OC)OC | 9.56% (inactive) | 
7 | CO[C@H]1C=CO[C@@]2(C)Oc3c(C)c(O)c4c(O)c(cc(O)c4c3C2=O)NC(=O)/C(C)=C\C=C/[C@H](C)[C@H](O)[C@@H](C)[C@@H](O)[C@@H](C)[C@H](OC(C)=O)[C@@H]1C | -12.1% (inactive) | 
8 | CCC1(c2cnc[nH]2)Cc2ccccc2C1 | -8.59% [at 35.3 µM] (inactive) | 
9 | O=C(O)CCn1c2c(c3ccccc31)C[C@H](NS(=O)(=O)c1ccc(F)cc1)CC2 | -17.3% [at 35.3 µM] (inactive) | 
10 | COc1cc(C=C2CCC/C(=C\c3ccc(O)c(OC)c3)C2=O)ccc1O |  | 21.3 µM (active)
11 | CC[N+](CC)(CC)Cc1ccccc1 | 11.7% (inactive) | 
12 | CCCSS/C(CCO)=C(\C)N(C=O)Cc1cnc(C)nc1N |  | 26.8 µM (active)
13 | O=C(O)Cc1ccc(OCCNC[C@H](O)c2ccccc2)cc1 | -5.06% [at 35.3 µM] (inactive) | 
14 | Oc1ccc(-c2ccccc2)c(Cl)c1 |  | 49 µM (active)
15 | Cc1cc2c(C(C)C)c(O)c(O)c(C=O)c2c(O)c1-c1c(C)cc2c(C(C)C)c(O)c(O)c(C=O)c2c1O |  | 26.8 µM (active)
16 | CCCN(CCc1cccs1)[C@H]1CCc2c(O)cccc2C1 |  | 23.9 µM (active)
17 | Oc1cc2ccccc2cc1O | -10.2% (inactive) | 
18 | O=C1NCN(c2ccccc2)C12CCN(CCCC(c1ccc(F)cc1)c1ccc(F)cc1)CC2 |  | 6.74 µM (active)
19 | CC(C)=CCCC(C)O (stereo not given) | 14.2% (inactive) | 
20 | Cc1ccc2ccc3cccc4ccc1c2c34 | -3.04% (inactive) | 

Row | Compound | cytotoxicity increase | Potency
21 | CCCCOCC | -22.9% (inactive) | 
22 | CC(C)(C)c1n[nH]c(=O)n(N)c1=O | -8.9% (inactive) | 
23 | N#CSCSc1nc2ccccc2s1 |  | 21.9 µM (active)
24 | CO[Si](CCC1CCC2OC2C1)(OC)OC (stereo not given) | 5.33% (inactive) | 
25 | CCCCCCCCCCc1ccccc1 | 0.0275% (inactive) | 
26 | COC(=O)[C@]1(C)CCC[C@@]2(C)[C@H]1CC=C1C=C(C(C)C)CC[C@@H]12 |  | 24.5 µM (active)
27 | CCCCCCCCCCCCCOP(=O)(O)O | -10.4% (inactive) | 
28 | Cc1cccc(Br)c1 | 1.02% (inactive) | 
29 | CCCCCCCCCCCCCC[n+]1ccccc1 |  | 11 µM (active)
30 | CC1CCCNC1 (stereo not given) | 0.847% (inactive) | 
31 | COc1cccc(OC)c1O | -5.59% (inactive) | 
32 | O=C1OC(=O)c2cccc3cccc1c23 | 9.66% (inactive) | 
33 | C=CC(=C)CCC=C(C)C | 2.87% (inactive) | 
34 | c1ccc2c(c1)CCC2 | 4% (inactive) | 
35 | O=Nc1ccc(NO)cc1 | -8.53% (inactive) | 
36 | C(=C/c1ccccc1)/c1ccccc1 | 4.13% (inactive) | 
37 | C=C[C@](C)(O)CC[C@@H]1[C@@]2(C)CCCC(C)(C)[C@@H]2CC[C@@]1(C)O |  | 49 µM (active)
38 | OCCCc1cccnc1 | -14.4% (inactive) | 
39 | CN1[C@@H]2CC[C@@H]1CC(OC(=O)C(CO)c1ccccc1)C2 (stereo not given in full) | -3.94% [at 35.3 µM] (inactive) | 
40 | Cc1cncc(C)c1 | 4.36% (inactive) | 
